# Reference: PubChem BioAssay (NCATS)
# Records with an inconclusive call do not appear. Unmarked numbers belong to inactive results. The source made the active and inactive calls. Calls come from the whole dose curve; as a rule, active = well fitted curve in the direction sought with a large enough effect; inconclusive = small, poorly fitted or top-dose-only effect, or another doubt; inactive = no such curve, though single readings can be large; an effect the other way counts as inactive or inconclusive.
# Assay: qHTS for Inhibitors of Plasmodium falciparum (HB3) proliferation (AID 504318); note: nearly all actives have a fitted effect of over 60% in size; note: potency is the fitted concentration of half-maximal effect;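 for activity change, negative = inhibition: 0% = DMSO vehicle and -100% = artemisinin control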
# Conditions: P. falciparum HB3 in erythrocytes, SYBR Green DNA, 72 h; series mostly up to 7.21 µM; activity change, negative = inhibition: at the top concentration
# In short: (§1)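 Erythrocytes infected with P. falciparum line (0.3% parasitemia, 2.5% hematocrit final) incubated with compounds 72 h at 37 °C, 5% CO2; SYBR Green lysis buffer added, fluorescence read next day. Normalized to 0.29 uM artemisinin and DMSO.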
Structure (SMILES),Potency,"activity change, negative = inhibition"
CC(=O)C1=C(C)N(Cc2ccccc2)C(=O)NC1CCc1ccccc1 (centres undefined),inactive,
C=CC[C@@H]1C=C[C@H](ON=C(C)CCN2CCCc3nc(C)c(C)cc32)[C@H](CO)O1,2510 nM (active),
COC(=O)C1=C(C(=O)OC)[C@@H]2N(C)c3ccc(OC)cc3[C@@]23C[C@@H](C(=O)OC)N(C(=O)NCCBr)C3=N1,2130 nM (active),
COc1cccc(CO[C@H]2C=C[C@@H](c3ccccc3)O[C@H]2CN=[N+]=[N-])c1,,2.89%
CNc1ccccc1C(=O)OCC(C)=O,,6.84%
O=C1C2=C(C(=O)c3ccccc31)[C@H]1O[C@](c3ccsc3)(Cc3c1ccc1ccccc31)O2,,-13%
COC(=O)N1C(C)=Cc2ccccc2C1CC(C)=CC(C)=O (centres undefined),,-6.02%
CCN1C(=NCCCCO)N[C@@H](CCc2ccccc2)[C@H](C(=O)OC)[C@H]1C,,0.326%
C=CC1=C2C=C(C3CC3)N(C3CCCC3)C=C2C(=O)C(C)(OC(=O)c2ccco2)C1=O (centres undefined),,-8.61%
COC(=O)C1=C(C)N(Cc2ccccc2)C(=NCCc2cccnc2)NC1c1ccccc1 (centres undefined),,-3.85%
CCN(CCNC(=O)[C@H]1C=C(OC)C(=O)C[C@H](c2ccccc2)[C@@H]1C)C(C)=O,,-4.8%
CCCCCCCc1cc2ccccc2c(=O)o1,,-6.05%
FC(F)(F)c1cc(NC(=S)Nc2ccc3ccccc3c2)cc(C(F)(F)F)c1,2130 nM (active),
CCN1C(=O)N[C@@H](CCc2ccccc2)[C@H](C(C)=O)[C@H]1C,inactive,
COC(=O)C1=C[C@H]([C@@H](C)[C@H](OC)c2ccccc2Br)[C@H]2c3ccccc3O[C@@H]12,,-7.5%

# Assay: qHTS for Inhibitors of Plasmodium falciparum (CP250) proliferation (AID 504320);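 note: plate controls were DMSO vehicle for no effect and 0.29 µM artemisinin control for full effect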
# Conditions: P. falciparum CP250 in erythrocytes, SYBR Green DNA, 72 h; series mostly up to 6.7 µM; activity change, negative = inhibition: at the top concentration
# In short: as §1
Structure (SMILES),"activity change, negative = inhibition",Potency
COc1ccc([C@]23Cc4ccccc4[C@H](O2)C2=C(CCCC2=O)O3)cc1,0.66%,
COC(=O)c1ccc(CN2C(=O)[C@@]3(CC(C)=C[C@@H](COc4ccccc4)O3)c3ccccc32)cc1,-12.2%,
COCOc1c2c(c(OCOC)c3c(OCOC)cccc13)C(=NNS(=O)(=O)c1ccc(C)cc1)C1=C2CCCC1,-2.53%,
CCOC(=O)C1=C(CCl)NC(=O)N(C(C)=O)C1c1ccccc1 (centres undefined),-15.9%,
CC(=O)C1=C(C)N(Cc2ccccc2)C(=O)NC1CCc1ccccc1 (centres undefined),,inactive
COc1ccc(O[C@H]2C=C[C@@H](c3ccccc3)O[C@H]2CON=C2c3cc(OC)ccc3O[C@H](c3cccc(OC)c3)[C@H]2O)cc1,-1.84%,
COc1cc2c(c(OC)c1OC)[C@@]1(c3ccccc3)CCCC[C@H]1[C@@H]2NC(=O)C(F)(F)F,-5.98%,
COc1cccc(CO[C@H]2C=C[C@@H](c3ccccc3)O[C@H]2CN=[N+]=[N-])c1,-0.389%,
COc1cc2c(c(OC)c1OC)CC(c1ccccc1)=C(c1ccccc1)CC2NC(=O)C(F)(F)F (centres undefined),-3.34%,
COC(=O)CC=C1c2ccccc2[C@@H](O)[C@@H]1C,-4.09%,
Cc1cc2c(c(=O)n1Cc1ccccc1)[C@H]1O[C@](c3ccsc3)(Cc3ccccc31)O2,1%,
C[C@@H]1C=CCC(=O)N[C@@H](c2ccc3ccccc3c2)[C@H](C)C=CCC(=O)N[C@@H]1c1ccc2ccccc2c1,-19.7%,
CNc1ccccc1C(=O)OCC(C)=O,2.03%,
Cc1cc2c(c(=O)n1Cc1ccccc1)[C@H]1O[C@](CCCCN3C(=O)c4ccccc4C3=O)(Cc3cc(C#N)ccc31)O2,1.56%,
C#CCN1C(=O)[C@]2(O[C@H](COc3ccccc3)CC3=C2CCC3)c2ccccc21,0.0924%,
COC(=O)N1C(C)=Cc2ccccc2C1CC(C)=CC(C)=O (centres undefined),,inactive
CC1=CC[C@@H](C)O[C@@]2(C1)C(=O)N(Cc1ccc(F)cc1)c1ccccc12,-6.35%,
COc1cc2c(cc1OC)[C@@H]1O[C@](c3ccsc3)(C2)Oc2cc(C)n(Cc3ccccc3)c(=O)c21,-20.9%,
CCN1C(=NCCCCO)N[C@@H](CCc2ccccc2)[C@H](C(=O)OC)[C@H]1C,-10.2%,
O=C1CCCC2=C1[C@H]1O[C@](CCCCN3C(=O)c4ccccc4C3=O)(Cc3ccccc31)O2,-15.7%,
C=CC1=C2C=C(C3CC3)N(C3CCCC3)C=C2C(=O)C(C)(OC(=O)c2ccco2)C1=O (centres undefined),,inactive
CC(=O)O[C@@H]1C(CO[Si](C)(C)C(C)(C)C)=C(Br)C(=O)[C@@H]2O[C@]12C,4.07%,
CC(Nc1oc(-c2ccccc2)nc1C(C)(C)C)c1ccccc1 (centres undefined),0.527%,
N#Cc1ccc2c(c1)C[C@]1(CCCCN3C(=O)c4ccccc4C3=O)Oc3c(c(=O)oc4ccccc34)[C@H]2O1,-19.4%,
